Measured values published in PubChem BioAssay AID1159580 (chemical genetic matrix, 2015).
Among all 5,500 compounds or so, about 2,000 (36%) were called active. Not shown: some 18% with an inconclusive outcome. No stated cut-off is given here; in the data, active means normalized growth mostly below about 0.91 (no sharp cut-off); inconclusive means no clear call, values can overlap the other calls; inactive means mostly above about 0.92. The list shows a part of the results.

Experiment: chemical genetic growth profiling, strain panel (AID 1159580);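 further: tested at 20 µM; growth read once vehicle control cultures reached saturation at 30 °C; 1 = growth at the plate median or of vehicle wells; lower values mean less growth of the strain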
Settings: growth OD

Measured: normalized growth

COc1cc(OC)c2c(=O)c(-c3ccccc3)c(C)oc2c1OC
inactive: S. cerevisiae deletion strains, locus YJR043C, strain POL32, hits give low values 1.01 | S. cerevisiae deletion strains, locus YJR075W, strain HOC1, hits give low values 1.02 | S. cerevisiae deletion strains, locus YKL009W, strain mrt4, hits give low values 1 | S. cerevisiae deletion strains, locus YKL068W, hits give low values 1 | S. cerevisiae deletion strains, locus YKL085W, strain MDH1 (second series), hits give low values 0.996 | S. cerevisiae deletion strains, locus YKL085W, strain MDH1, hits give low values 0.996 | S. cerevisiae deletion strains, locus YKL160W, strain elf1, hits give low values 1 | S. cerevisiae deletion strains, locus YKL190W, strain CNB1, hits give low values 1.01 | S. cerevisiae deletion strains, locus YKR001C, strain vps1, hits give low values 0.993 | S. cerevisiae deletion strains, locus YKR026C, strain gcn3, hits give low values 0.966 | S. cerevisiae deletion strains, locus YKR091W, strain srl3, hits give low values 0.962 | S. cerevisiae deletion strains, locus YLL001W, strain dnm1, hits give low values 1.01 | S. cerevisiae deletion strains, locus YLL026W, hits give low values 0.984 | S. cerevisiae deletion strains, locus YLL041C, strain sdh2, hits give low values 1 | S. cerevisiae deletion strains, locus YLR027C, strain aat2, hits give low values 0.982 | S. cerevisiae deletion strains, locus YLR039C, strain RIC1, hits give low values 0.984 | S. cerevisiae deletion strains, locus YLR058C, strain SHM2, hits give low values 1.01 | S. cerevisiae deletion strains, locus YLR102C, strain apc9, hits give low values 0.999 | S. cerevisiae deletion strains, locus YLR221C, strain rsa3, hits give low values 0.957 | S. cerevisiae deletion strains, locus YLR258W, strain gsy2, hits give low values 0.987 | S. cerevisiae deletion strains, locus YLR262C, strain YPT6 (second series), hits give low values 0.951 | S. cerevisiae deletion strains, locus YLR262C, strain YPT6, hits give low values 0.989 | S. cerevisiae deletion strains, locus YLR268W, strain sec22, hits give low values 0.972 | S. cerevisiae deletion strains, locus YLR320W, strain mms22, hits give low values 0.984 | S. cerevisiae deletion strains, locus YLR330W, strain CHS5, hits give low values 1.01 | S. cerevisiae deletion strains, locus YLR342W, strain FKS1 (second series), hits give low values 1.01 | S. cerevisiae deletion strains, locus YLR342W, strain FKS1, hits give low values 0.956 | S. cerevisiae deletion strains, locus YLR357W, strain rsc2, hits give low values 0.986 | S. cerevisiae deletion strains, locus YLR370C, strain arc18, hits give low values 0.977 | S. cerevisiae deletion strains, locus YLR371W, strain rom2, hits give low values 1 | S. cerevisiae deletion strains, locus YLR384C, strain iki3, hits give low values 0.98 | S. cerevisiae deletion strains, locus YLR418C, strain cdc73, hits give low values 1.03 | S. cerevisiae deletion strains, locus YML016C, strain PPZ1, hits give low values 1.01 | S. cerevisiae deletion strains, locus YML032C, strain rad52, hits give low values 0.997 | S. cerevisiae deletion strains, locus YML120C, strain ndi1, hits give low values 0.973 | S. cerevisiae deletion strains, locus YML124C, strain tub3, hits give low values 0.989 | S. cerevisiae deletion strains, locus YMR058W, strain fet3, hits give low values 0.988 | S. cerevisiae deletion strains, locus YMR078C, strain ctf18, hits give low values 0.99 | S. cerevisiae deletion strains, locus YMR125W, strain sto1, hits give low values 0.981 | S. cerevisiae deletion strains, locus YMR129W, hits give low values 0.972 | S. cerevisiae deletion strains, locus YMR205C, strain PFK2, hits give low values 0.95 | S. cerevisiae deletion strains, locus YMR223W, strain ubp8, hits give low values 0.996 | S. cerevisiae deletion strains, locus YMR231W, strain pep5, hits give low values 0.992 | S. cerevisiae deletion strains, locus YMR263W, strain SAP30, hits give low values 1.02 | S. cerevisiae deletion strains, locus YMR307W, strain GAS1, hits give low values 1.02 | S. cerevisiae deletion strains, locus YNL067W, strain RPL9B, hits give low values 1.02 | S. cerevisiae deletion strains, locus YNL071W, strain lat1, hits give low values 0.984 | S. cerevisiae deletion strains, locus YNL128W, strain TEP1, hits give low values 1.04 | S. cerevisiae deletion strains, locus YNL153C, strain GIM3, hits give low values 1.01 | S. cerevisiae deletion strains, locus YNL209W, strain ssb2, hits give low values 0.982 | S. cerevisiae deletion strains, locus YNL233W, strain BNI4, hits give low values 1 | S. cerevisiae deletion strains, locus YNL248C, strain rpa49, hits give low values 1.01 | S. cerevisiae deletion strains, locus YNL250W, strain rad50, hits give low values 0.994 | S. cerevisiae deletion strains, locus YNL271C, strain bni1, hits give low values 1 | S. cerevisiae deletion strains, locus YNL298W, strain CLA4, hits give low values 1.01 | S. cerevisiae deletion strains, locus YNL307C, strain MCK1, hits give low values 0.978 | S. cerevisiae deletion strains, locus YNL322C, strain KRE1 (second series), hits give low values 0.979 | S. cerevisiae deletion strains, locus YNL322C, strain KRE1, hits give low values 1.01 | S. cerevisiae deletion strains, locus YNR049C, strain mso1, hits give low values 0.976 | S. cerevisiae deletion strains, locus YNR052C, strain pop2, hits give low values 1.01 | S. cerevisiae deletion strains, locus YOL006C, strain TOP1, hits give low values 1.02 | S. cerevisiae deletion strains, locus YOL012C, strain htz1 0.978 | S. cerevisiae deletion strains, locus YOL147C, strain pex11, hits give low values 0.992 | S. cerevisiae deletion strains, locus YOR001W, strain rrp6, hits give low values 1.01 | S. cerevisiae deletion strains, locus YOR061W, strain CKA2, hits give low values 1.01 | S. cerevisiae deletion strains, locus YOR069W, strain VPS5, hits give low values 1 | S. cerevisiae deletion strains, locus YOR070C, strain gyp1, hits give low values 0.987 | S. cerevisiae deletion strains, locus YOR080W, strain dia2, hits give low values 0.989 | S. cerevisiae deletion strains, locus YOR083W, strain WHI5, hits give low values 1.01 | S. cerevisiae deletion strains, locus YOR106W, strain vam3, hits give low values 0.994 | S. cerevisiae deletion strains, locus YOR136W, strain idh2, hits give low values 0.993 | S. cerevisiae deletion strains, locus YOR144C, strain elg1, hits give low values 0.999 | S. cerevisiae deletion strains, locus YOR184W, strain ser1, hits give low values 0.999 | S. cerevisiae deletion strains, locus YOR265W, strain rbl2, hits give low values 0.987 | S. cerevisiae deletion strains, locus YOR270C, strain vph1, hits give low values 0.989 | S. cerevisiae deletion strains, locus YOR290C, strain snf2, hits give low values 0.933 | S. cerevisiae deletion strains, locus YOR316C, strain cot1, hits give low values 1 | S. cerevisiae deletion strains, locus YPL051W, strain arl3, hits give low values 1 | S. cerevisiae deletion strains, locus YPL055C, strain LGE1, hits give low values 1.04 | S. cerevisiae deletion strains, locus YPL078C, strain atp4, hits give low values 0.995 | S. cerevisiae deletion strains, locus YPL106C, strain sse1, hits give low values 0.942 | S. cerevisiae deletion strains, locus YPL240C, strain hsp82, hits give low values 0.983 | S. cerevisiae deletion strains, locus YPL241C, strain CIN2, hits give low values 1.01 | S. cerevisiae deletion strains, locus YPR119W, strain clb2, hits give low values 0.99 | S. cerevisiae deletion strains, locus YPR141C, strain kar3, hits give low values 1 | S. cerevisiae deletion strains, locus YPR163C, strain tif3, hits give low values 0.992 | S. cerevisiae deletion strains, locus YPR167C, strain met16, hits give low values 1 | S. cerevisiae deletion strains, strain wtn01, hits give low values 0.997 | S. cerevisiae strains, strain wild type, hits give low values 1.02
